Results on 93 molecules are retold here after PubChem BioAssay AID624330 (Southern Research Specialized Biocontainment Screening …, 2012).

Broadly, the inhibition is the drop in the measured response relative to a control, in per cent.

Out of some 340,000 compounds screened, about 2,100 (0.62%) were called active.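 Rule for the calls: active = first-screen hits whose inhibition reached a set limit at any dose in the follow-up dose series; inconclusive = inhibition above the set first-screen limit but never retested; inactive = the rest.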 The list is a sample of the results. Measured potencies and affinities stand elsewhere.

The experiment deals with Rac GTPase-activating protein 1 (Homo sapiens) (UniProt Q9H0H5). Put plainly: blockers of MgcRacGAP-driven Rac1 GTP hydrolysis – biochemical, ADP Hunter fluorescence, primary and confirmatory, confirmation (AID 624330).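 Note: fluorescence reports GDP produced by GAP-driven GTP hydrolysis.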 The settings on record: MgcRacGAP-stimulated Rac1 GTP hydrolysis, at 30 µM, stronger effect = higher value, GST-tagged Rac1 F28L mutant substrate.
Sequence of Rac GTPase-activating protein 1 (Homo sapiens) (Q9H0H5 whole entry, looked up): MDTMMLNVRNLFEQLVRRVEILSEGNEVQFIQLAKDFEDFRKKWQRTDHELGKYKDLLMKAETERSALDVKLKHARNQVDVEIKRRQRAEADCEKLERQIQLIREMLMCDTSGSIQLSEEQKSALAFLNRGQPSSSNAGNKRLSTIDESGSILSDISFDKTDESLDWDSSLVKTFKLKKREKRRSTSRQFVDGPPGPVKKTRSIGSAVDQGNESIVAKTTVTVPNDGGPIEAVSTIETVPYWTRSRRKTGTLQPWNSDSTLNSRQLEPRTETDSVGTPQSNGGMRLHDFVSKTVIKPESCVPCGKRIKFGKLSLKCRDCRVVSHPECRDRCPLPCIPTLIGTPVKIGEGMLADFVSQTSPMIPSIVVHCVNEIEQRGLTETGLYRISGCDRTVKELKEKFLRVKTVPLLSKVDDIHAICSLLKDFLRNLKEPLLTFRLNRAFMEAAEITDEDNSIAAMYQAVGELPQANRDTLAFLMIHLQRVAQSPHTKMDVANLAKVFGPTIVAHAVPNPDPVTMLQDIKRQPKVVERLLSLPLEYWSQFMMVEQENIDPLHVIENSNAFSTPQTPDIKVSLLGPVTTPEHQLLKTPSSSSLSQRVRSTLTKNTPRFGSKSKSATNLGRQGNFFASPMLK
`CC(C)C[C@H]1CN([C@@H](Cc2ccc(O)cc2)CN2CCC[C@@H]2CN2C(=O)C(=O)NC[C@@H]2Cc2ccccc2)C(=O)C(=O)N1CC1CCCCCC1`: the inhibition is 10.4% (inactive). For `O=C(CNC(=O)c1ccco1)NCc1ccc2c(c1)OCO2`, the inhibition was 3.26% (inactive). In the case of `C=CCn1c(-c2ccc(Cl)cc2)cnc1SC(C)C(N)=O` (stereo not drawn), the inhibition is 13.8% (inactive). Turning to `CCOc1cc(N2CCOCC2)c(OCC)cc1NC(=O)c1ccc2ncsc2c1`, the inhibition is 9.53% (inactive).

On to `Cn1c(=O)c2[nH]c(Cc3cccc(O)c3)nc2n(C)c1=O`, for which the inhibition is -6.27% (inactive). Turning to `O=C(Nc1ccc2c(c1)OCO2)O[C@@H]1C[C@H]2CCC(=O)N3CC[C@@H](C1)[C@@H]23`, the inhibition was 5.22% (inactive). The same measure for `COc1ccc(CN2CCNC(=O)C2CC(=O)NCCc2nc(C)c3c(n2)CCC3)cc1C` (stereo not drawn): 3.36% (inactive); for `CCCCOc1ccc(NC(=O)CN2CCN(C(=O)OCC)CC2)cc1`: 23.5% (inactive); for `Cc1ccc(N)cc1NC(=O)CN1CCOCC1`: 9.26% (inactive).

Turning to `COc1ccc(N)cc1NC(=O)CN1CCCC1`, the inhibition is 30% (inactive). For `Cc1ccc(NC(=O)CCN2CCN(CCO)CC2)cc1Br`, the inhibition was 7.64% (inactive).

In the case of `CCOC(=O)N1CCN(CC(=O)Nc2ccc(C)c(Br)c2)CC1`, the inhibition is 19.6% (inactive). As to `CCCCOc1ccc(NC(=O)CN2CCN(Cc3ccccc3)CC2)cc1`, the inhibition was 2.92% (inactive). With `CCOc1ccccc1NC(=O)CSC1=NN2CCCC(=O)N=C2S1`, the inhibition was 4.37% (inactive).

For `O=C(Cc1nnc(NC(=O)Nc2ccccc2)s1)NCc1ccccc1`, the inhibition was 11.4% (inactive). The result for `O=C(Cc1ccccc1)NCCSCc1ccccc1` reads 10.9% (inactive); that for `CC(=O)NS(=O)(=O)c1ccc(NC(=O)c2cccc3ccccc23)cc1`, 5.73% (inactive); that for `COC(=O)c1ccccc1NC(=O)c1cc(-c2ccc(C)cc2)on1`, -6.22% (inactive). On to `N#CCCN1CCN(C(=S)c2ccc(-c3cccc(Cl)c3)o2)CC1`, for which the inhibition is 6.88% (inactive). For `Clc1nssc1=Nc1nncs1`, the inhibition was 20.4% (inactive). The same measure for `Cc1ccc(N=c2ssnc2Cl)cc1`: 9.47% (inactive); for `CCCCCCCNC(=O)C1(CC2CC(c3ccccc3)=NO2)CCN(C(=O)c2ccccc2)CC1` (stereo not drawn): 7.41% (inactive). As for `O=C(Cc1cccc(C(F)(F)F)c1)N1CCCC1`, the inhibition is 1.4% (inactive). `COc1ccc(Br)cc1/C=N/NC(=O)CN1CCN(Cc2ccccc2)CC1`: the inhibition was 2.09% (inactive). On to `COc1ccc(C(=O)N/C(=C\c2cn(S(=O)(=O)N(C)C)c3ccccc23)C(=O)N2CCCC2)cc1`, for which the inhibition was 12% (inactive).

On to `CCOc1cc(/C=N/n2nnnc2N)ccc1OCc1c(C)no[n+]1[O-]`, for which the inhibition was 7.97% (inactive). On to `O=C(/C=C/c1ccc(Br)cc1)NC(=O)c1ccccc1O`, for which the inhibition was 0.42% (inactive). Take `O=C(/C=C/c1ccccc1)NC(=O)c1ccccc1O`: the inhibition was 11.1% (inactive). For `CCN(CC)C(=O)c1[nH]cnc1C(=O)N[C@@H](CC(C)C)C(=O)OC(C)(C)C`, the inhibition was 8.38% (inactive).

Turning to `COc1ccc(C(=O)CC2OC(=O)c3c2ccc(OC)c3OC)cc1` (stereo not drawn), the inhibition is -2.86% (inactive).

With `COc1ccc2c(c1OC)C(=O)OC2CC(=O)c1ccc(O)cc1` (stereo not drawn), the inhibition is 12.6% (inactive). As to `COc1cc(S(=O)(=O)N2CCCCC2)ccc1NC(=O)c1ccncc1`, the inhibition is 4.39% (inactive). Regarding `O=C(NCc1ccccc1)c1n[nH]nc1-c1ccccc1O`, the inhibition was -8.5% (inactive).

In the case of `Nc1nc(N)c(N=Nc2ccccc2)c(=O)[nH]1`, the inhibition is 2.34% (inactive). Consider `Nc1nc(N)c(N=Nc2ccc(C(=O)O)cc2)c(N)n1`, for which the inhibition is -11.2% (inactive).

On to `C[C@H](CO)N1C[C@H](C)[C@@H](CN(C)S(C)(=O)=O)Oc2ccc(NC(=O)CCN3CCOCC3)cc2C1=O`, for which the inhibition is 3.2% (inactive).

Consider `C(=N\Nc1nc(N2CCCC2)nc(N2CCCC2)n1)/c1ccncc1`, for which the inhibition was -2.52% (inactive). Regarding `CCOc1cc(/C=N/Nc2nc(N3CCCC3)nc(N3CCCC3)n2)ccc1O`, the inhibition is 26.7% (inactive). Take `O=[N+]([O-])c1cc(/C=N/Nc2nc(N3CCCCC3)nc(N3CCCCC3)n2)ccc1O`: the inhibition was 9.9% (inactive). Regarding `CCOc1ccc(/C=N/Nc2nc(N3CCCC3)nc(N3CCCC3)n2)cc1OC`, the inhibition is 3.96% (inactive). Take `COc1ccc(/C=N/Nc2nc(N3CCCCC3)nc(N3CCCCC3)n2)cc1[N+](=O)[O-]`: the inhibition was -0.88% (inactive). As to `COc1ccc(/C=N/Nc2nc(N3CCCC3)nc(N3CCCC3)n2)cc1`, the inhibition is 3.1% (inactive). In the case of `Cn1c(=O)c2ncn(CC(=O)NCCOCc3ccccc3Cl)c2n(C)c1=O`, the inhibition was 0.57% (inactive). `O=C(CS(=O)CC(=O)Nc1cccnc1)Nc1ccc(F)cc1` (stereo not drawn): the inhibition is 5.58% (inactive).

Regarding `CCOc1ccccc1/C=C(\C#N)C(=O)Nc1cccc(C(=O)O)c1`, the inhibition is -4.51% (inactive).

On to `CCCCN(C(=O)C1CCN(C(=O)c2ccccc2C)CC1)c1c(N)n(CCCC)c(=O)[nH]c1=O`, for which the inhibition is 4% (inactive).

Turning to `O=C(O)COCC(=O)Nc1ccc2c(c1)ncn2CCc1ccccc1`, the inhibition is 2.87% (inactive). Take `NC(=O)c1ccc(NC(=O)c2cncn2-c2ccccc2)cc1`: the inhibition is 1.08% (inactive).

In the case of `CC(C)(C)C1CCC(=O)N(CCOc2ccccc2)CC1` (stereo not drawn), the inhibition was 5.11% (inactive). The result for `CCN(c1ccccc1)S(=O)(=O)c1ccc(N2CCN(c3ccc(OC)cc3)CC2)nc1` reads 4.13% (inactive); that for `CCN(c1ccccc1)S(=O)(=O)c1ccc(N2CCN(c3ccccc3O)CC2)nc1`, 5.54% (inactive). For the molecule `CN1/C(=C\C(=O)c2cccc([N+](=O)[O-])c2)Sc2ccccc21`, the inhibition was 10.8% (inactive).

`CSCCC(NC(=O)c1ccc([N+](=O)[O-])cc1Cl)C(=O)OCC(=O)NC(=O)CN1CCCC1=O` (stereo not drawn): the inhibition is -5.24% (inactive). With `CCOc1ccc(S(=O)(=O)N2CCN(Cc3ccccc3)CC2)cc1`, the inhibition was -12% (inactive). For the molecule `CCOc1ccc(CN2CCN(S(=O)(=O)c3ccc(NC(C)=O)cc3)CC2)cc1OC`, the inhibition is 10.5% (inactive). For the molecule `Cc1ccc(S(=O)(=O)NCCC(=O)N2CCN(c3ccccc3)CC2)cc1C`, the inhibition was -2.5% (inactive).

Take `O=C(COC(=O)Cn1cnc2ccccc21)NCCCc1ccccc1`: the inhibition was 0.48% (inactive). The same measure for `O=C(CNCc1cccc(Cl)c1)N1CCc2ccccc2C1`: 30.6% (inactive); for `O=C(CNCc1ccc(Cl)cc1)N1CCc2ccccc2C1`: 25.8% (inactive); for `CN(Cc1ccc(N(C)C)cc1)C(=O)c1cc2ccccc2o1`: 2.93% (inactive). As to `C#CCOCCOCCOCCNc1nc(N2CCN(C(=O)Cn3cc(CCO)nn3)CC2)nc(N2CCN(C(=O)[C@H]([C@@H](C)CC)n3cc(CCCN=C(N)N)nn3)CC2)n1`, the inhibition was -0.25% (inactive). In the case of `O=C(Cc1ccc([N+](=O)[O-])cc1)Nc1cccc(C(=O)N2CCCCC2)c1`, the inhibition is 6.71% (inactive). For `N/C(COc1ccc(Cl)cc1Cl)=N\O`, the inhibition was 7.42% (inactive). With `C[C@@H](NC(=O)C[C@@H]1C[C@@H]2c3cc(NS(=O)(=O)c4ccc(F)cc4)ccc3O[C@@H]2[C@@H](CO)O1)c1ccccc1`, the inhibition is 14.8% (inactive). For `CCN1/C(=C2\C(=O)N(C)C(=S)N2C)C=Cc2cc(C)ccc21`, the inhibition was 30.1% (inactive).

With `CCN1/C(=C2/SC(=S)N(C)C2=O)C=Cc2cc(C)ccc21`, the inhibition was 1.56% (inactive).

For the molecule `CC(C)CNC(=S)NC1CC2CCCC(C1)N2Cc1cccs1` (stereo not drawn), the inhibition is -4.03% (inactive). On to `CCOC(=O)Nc1cc(NC(=O)OCC)c(C)nc1C`, for which the inhibition is 9.52% (inactive). `CCc1nc(SCC(=O)N2CCN(c3ccccc3)CC2)c2oc3ccccc3c2n1`: the inhibition is 18.4% (inactive). Turning to `CCc1nc(Nc2ccc(F)cc2)c2oc3ccccc3c2n1`, the inhibition is 10.5% (inactive). With `c1ccc(Nc2ncnc3c2oc2ccccc23)cc1`, the inhibition was 13% (inactive). On to `CCc1nc(Nc2ccccc2)c2oc3ccccc3c2n1`, for which the inhibition was 7.79% (inactive).

Consider `CCc1nc(Nc2ccncc2)c2oc3ccccc3c2n1`, for which the inhibition was 9.44% (inactive). Take `c1ccc2c(c1)oc1c(Nc3ccc(CN4CCOCC4)cc3)ncnc12`: the inhibition is 14.1% (inactive). As to `CC(=O)c1ccc(Nc2ncnc3c2oc2ccccc23)cc1`, the inhibition was 5.82% (inactive). Consider `Cc1ccc(Nc2ncnc3c2oc2ccccc23)cc1`, for which the inhibition is 11.9% (inactive). The same measure for `COc1ccc(NC(=O)Nc2nnc(CC(=O)NCc3ccccc3)s2)cc1`: -13.3% (inactive); for `COc1cc(C(=O)N2CCN(c3ccc([N+](=O)[O-])cc3)CC2)ccc1OCc1c(C)noc1C`: 12.9% (inactive); for `COc1cc(NC(=O)Cn2cnc(S(=O)(=O)N3CCCCC3)c2)cc(OC)c1OC`: 1.97% (inactive). The result for `O=C(NCc1ccccc1)c1cc(=O)c2ccccc2o1` reads 3.22% (inactive); that for `CSC[C@H]1CN(Cc2ccccc2)C(=O)[C@@H]1CC(=O)Nc1ccc(Br)cc1`, 11% (inactive); that for `COCCCn1c(SCC(=O)NC(C)(C)C)nnc1-c1cccs1`, 9.91% (inactive). With `O=C(N/N=C/c1ccc(C(F)(F)F)cc1)c1ccncc1`, the inhibition was 5.6% (inactive). As for `Fc1ccc(Nc2ncnc3ccccc23)cc1`, the inhibition is 9.64% (inactive). As for `Cc1ccc(Nc2ncnc3ccccc23)cc1`, the inhibition is 12.6% (inactive).

`COc1ccc(-c2nsc(SCC(=O)NCC3CCCO3)n2)cc1` (stereo not drawn): the inhibition was 5.33% (inactive).

For the molecule `O=C1C2C3C=CC(CC3)C2C(=O)N1c1ccc([N+](=O)[O-])cc1` (stereo not drawn), the inhibition was 12.6% (inactive). As for `COc1ccnc(NCc2cccc(C(F)(F)F)c2)c1C#N`, the inhibition was -0.963% (inactive). Turning to `COc1cccc(Cn2nc(C(=O)O)c3ccccc3c2=O)c1`, the inhibition is 0.46% (inactive). Consider `Cn1ccc(=O)c2cc([N+](=O)[O-])ccc21`, for which the inhibition is 9.86% (inactive). As to `CCn1c2ccccc2c2cc(NC(=O)c3ccc([N+](=O)[O-])cc3)ccc21`, the inhibition was 8.32% (inactive).

As for `Cc1csc(SCC(=O)NC2CCC(C)CC2)n1` (stereo not drawn), the inhibition is -6.91% (inactive). Consider `O=C(c1ccco1)N1CCN=C1SCc1cccnc1`, for which the inhibition was 4.28% (inactive).
